Consider 40 compounds from PubChem BioAssay (NCATS).

SMILES strings stand for the structures. A number with no mark means an inactive call. Calls come from the whole dose curve; as a rule, active = well fitted cell-killing curve with a large enough effect; inconclusive = small, poorly fitted or top-dose-only effect; inactive = flat fitted curve, though single readings scatter.

One test is described as follows: MultiTox-Fluor Cytotoxicity Assay - LYMP1-003 - Live Cells (AID 962).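 Note: cells exposed to compound for 16 hours at 37 °C; 0% = DMSO only and full loss = 92 µM tetraoctylammonium bromide; cytotoxic hits lower the live-cell protease signal.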 To be noted: LYMP1-003 lymphoblastoid cells, MultiTox-Fluor live-cell protease fluorescence; series mostly up to 92.2 µM; activity change, negative = fewer live cells: at the top concentration. The method, boiled down:
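Readout: live-cell fluorescence (Ex/Em=405/510) from GF-AFC cleavage after 60 min MultiTox-Fluor reagent at room temperature. Lymphoblastoid LYMP1-003 cells, 16 hr compound treatment, 37 C. Concentration-response fitted to standard Hill equation for AC50.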
Take `ClCCl`: the “activity change, negative = fewer live cells” value (“activity change” for short) is -2.18%.

Take `CN(C)CCCCl`: the “activity change” value was -6.42%.

As for `CC(=O)c1cccc([N+](=O)[O-])c1`, the “activity change” value was -0.468%.

As to `O=C(O)c1ccccc1Cl`, the “activity change” value is -4.59%.

As for `CSCCC=O`, the “activity change” value was -9.86%.

For the compound `C=C(C)OC(C)=O`, the “activity change” value was -0.0999%.

In the case of `C1CCCC1`, the “activity change” value was -3.8%.

`CCCCCCCCC/C=C/CC1CC(=O)OC1=O` (centres undefined): the “activity change” value was -1.76%.

For `Cc1cc(C)cc(O)c1`, the “activity change” value is -7.02%.

For `CCC(O)C(C)(C)C` (centres undefined), the “activity change” value was -7.68%.

For `CCCCCCCCC`, the “activity change” value is -4.83%.

With `CCCCCCCCCCCCC1CO1` (centres undefined), the “activity change” value is -2.36%.

`CC(=O)c1nccs1`: the “activity change” value is -2.95%.

Take `Clc1ccc(Cl)c(Cl)c1Cl`: the “activity change” value is -2.35%.

Turning to `CC/C=C/C#N`, the “activity change” value was -3.03%.

Take `NC(=S)NNC(N)=S`: the “activity change” value was -3.38%.

Take `Cc1ccc(C(C)(C)C)cc1`: the “activity change” value is -7.12%.

For the compound `O=Cc1cccc(Br)c1`, the “activity change” value is 0.453%.

Consider `Cc1ccc(C)c(N)c1`, for which the “activity change” value was -4.4%.

On to `CC(C)c1ccccc1`, for which the “activity change” value is -8.96%.

A short description of another test: Cell Viability - LYMP1-003 - Assay at 24 hr (AID 963).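 Note: plate controls were DMSO only for no effect and tetraoctylammonium bromide positive control for full effect.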 Particulars: LYMP1-003 lymphoblastoid cell viability; series mostly up to 92.2 µM; viability change, negative = cytotoxic: at the top concentration. The method, boiled down:
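CellTiter-Glo luminescence (intracellular ATP) read after 24 hr, 37 C compound exposure of 2500 LYMP1-003 human lymphoblastoid cells/well in complete medium; qHTS concentration series; AC50 via standard Hill equation.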
As for `CCN(C(=O)N(CC)c1ccccc1)c1ccccc1`, the “viability change, negative = cytotoxic” value is -0.826%.

Turning to `CCNc1cc(O)ccc1C`, the “viability change, negative = cytotoxic” value is -1.65%.

With `Cc1ccc(C(=O)O)cc1`, the “viability change, negative = cytotoxic” value is -0.503%.

As to `C=Cc1ccccn1`, the “viability change, negative = cytotoxic” value was 0.551%.

For the compound `CC(C)C(C)C`, the “viability change, negative = cytotoxic” value was -3.85%.

As to `CCCCC(=O)N(C)C`, the “viability change, negative = cytotoxic” value is 0.161%.

`Nc1cc(S(=O)(=O)O)ccc1O`: the “viability change, negative = cytotoxic” value was 4.78%.

In the case of `O=C1OC(=O)c2c(Br)c(Br)c(Br)c(Br)c21`, the “viability change, negative = cytotoxic” value is -4.23%.

In the case of `Cc1cccc2sc(N)nc12`, the “viability change, negative = cytotoxic” value was -0.8%.

Consider `CN(C)c1cccc(O)c1`, for which the “viability change, negative = cytotoxic” value is -1.63%.

As for `BrC(Br)C(Br)Br`, the “viability change, negative = cytotoxic” value was 1.92%.

In the case of `CC(=O)c1ccccn1`, the “viability change, negative = cytotoxic” value is -5.2%.

In the case of `O=P(O)(OCc1ccccc1)OCc1ccccc1`, the “viability change, negative = cytotoxic” value is -6.05%.

For the compound `CC(N)CN` (centres undefined), the “viability change, negative = cytotoxic” value is -2.14%.

Regarding `OC1CCCC1`, the “viability change, negative = cytotoxic” value is 0.339%.

Turning to `Cc1ccc(N(C)C)cc1`, the “viability change, negative = cytotoxic” value was -2.59%.

Take `OCCO`: the “viability change, negative = cytotoxic” value was 2.3%.

On to `Cc1ccc2nc(-c3ccc(N)cc3)sc2c1S(=O)(=O)O`, for which the “viability change, negative = cytotoxic” value is -2.73%.

As for `CCOC(=O)OCC`, the “viability change, negative = cytotoxic” value is 2.51%.

With `Nc1cccc(C(F)(F)F)c1`, the “viability change, negative = cytotoxic” value is 5.01%.

For the compound `ClCCl`, the “viability change, negative = cytotoxic” value is 0.568%.

Regarding `CN(C)CCCCl`, the “viability change, negative = cytotoxic” value is -2.93%.

For the compound `CC(=O)c1cccc([N+](=O)[O-])c1`, the “viability change, negative = cytotoxic” value was -1.23%.

For the compound `O=C(O)c1ccccc1Cl`, the “viability change, negative = cytotoxic” value was -5.86%.

Turning to `CSCCC=O`, the “viability change, negative = cytotoxic” value was -0.171%.

Take `C=C(C)OC(C)=O`: the “viability change, negative = cytotoxic” value is 2.15%.

With `C1CCCC1`, the “viability change, negative = cytotoxic” value is -2.37%.

In the case of `CCCCCCCCC/C=C/CC1CC(=O)OC1=O` (centres undefined), the “viability change, negative = cytotoxic” value is -1.27%.

Consider `Cc1cc(C)cc(O)c1`, for which the “viability change, negative = cytotoxic” value was 1.87%.

For `CCC(O)C(C)(C)C` (centres undefined), the “viability change, negative = cytotoxic” value was -1.44%.

Turning to `CCCCCCCCC`, the “viability change, negative = cytotoxic” value is -1.89%.

Turning to `CCCCCCCCCCCCC1CO1` (centres undefined), the “viability change, negative = cytotoxic” value was -1.6%.

For `CC(=O)c1nccs1`, the “viability change, negative = cytotoxic” value was 2.16%.

Regarding `CC/C=C/C#N`, the “viability change, negative = cytotoxic” value is 1.19%.

With `NC(=S)NNC(N)=S`, the “viability change, negative = cytotoxic” value is -3.69%.

Regarding `Cc1ccc(C(C)(C)C)cc1`, the “viability change, negative = cytotoxic” value is 3.96%.

Regarding `O=Cc1cccc(Br)c1`, the “viability change, negative = cytotoxic” value is 1.66%.

Turning to `Cc1ccc(C)c(N)c1`, the “viability change, negative = cytotoxic” value was 0.135%.

On to `CC(C)c1ccccc1`, for which the “viability change, negative = cytotoxic” value is -0.357%.
